The nature of assay [1]: cAMP Responsive Elements (CRE) small molecule antagonists, cell-based qHTS assay: qHTS cell viability counter screen (AID 2060913). Note: nearly all actives have a fitted effect of over 40% in size. Conditions: CRE-bla HEK293T viability, CellTiter-Glo luminescence, 5 h; series mostly up to 92.4 µM. The method in brief: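 HEK293T CRE-bla, 2,000 cells/well, 18 h preincubation; cpd in DMSO + NKH477 0.25 uM final, 3 h 37 C/5% CO2; LiveBLAzer 2 h RT, then CellTiter-Glo 30 min RT, luminescence.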

The nature of assay [2]: cAMP Responsive Elements (CRE) small molecule agonists, cell-based qHTS assay: qHTS cell viability counter screen (AID 2060914).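 Note: viability read after 3 h of compound exposure; nearly all actives have a fitted effect of over 50% in size.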 Conditions: CRE-bla HEK293T viability, CellTiter-Glo luminescence, 5 h; series mostly up to 92.4 µM. The essentials:
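CRE-bla HEK 293T cells, plated 18 h at 37 °C, were exposed to compounds for 3 h at 37 °C/5% CO2. Viability was then measured in the same wells by CellTiter-Glo luminescence after 30 min at room temperature.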
In general terms: Quantitative high-throughput screening tests each substance at several concentrations.

Results filed as inconclusive are left out. A call without a number means that no potency is given here. The source made the active and inactive calls. Calls come from the whole dose curve; as a rule, active = well fitted cell-killing curve with a large enough effect in the repeat runs; inconclusive = weak or mixed curves, or effect the other way; inactive = flat fitted curve, though single readings scatter.

For the compound `Fc1ccc(Br)cc1`, the Potency result in assay [1] and in assay [2] was “inactive” throughout.

For `CCN(CC)CCNC(=O)c1ccc(N)cc1`, the Potency entry in assay [1] and in assay [2] was “inactive” in each case.

For the compound `COC(=O)CCC(=O)O`, the Potency entry in assay [1] and in assay [2] was “inactive” in each case.

Turning to `Oc1c(Cl)ccc(Cl)c1Cl`, the Potency entry in assay [1] and in assay [2] was “inactive” each time.

On to `CCc1cc2cc(OC)c(OC)cc2c(Cc2ccccc2)n1`, for which the Potency entry in assay [1] and in assay [2] was “inactive” each time.

`O=C1CC2CC1C1CCCC21` (stereo not drawn): the Potency entry in assay [1] and in assay [2] was “inactive” each time.

For `CC(=O)c1ccc(C(C)=O)cc1`, the Potency entry in assay [1] and in assay [2] was “inactive” throughout.

As to `CC(C)NC[C@@H](O)COc1ccc(CC(N)=O)cc1`, the Potency entry in assay [1] and in assay [2] was “inactive” in each case.

For the compound `CCOC(=O)CC1(C)OCC(C)O1` (stereo not drawn), the Potency result in assay [1] and in assay [2] was “inactive” throughout.

These data come from PubChem BioAssay (Tox21).
